Assay results as given in PubChem BioAssay (NCI).
This is part of a sample that, as a whole, favours compounds with a hit. Of some 83,000 tested, about 20% had one in any assay.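 Step 1: grow cells in 96-well plates. Step 2: add test compound at a single concentration. Step 3: incubate 48 h. Step 4: record percent growth.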 Values without a mark were called inactive. Calls of active or inactive are those of the source. The calls were made as follows: active = growth percent below 10; inactive = the rest.

How the values were obtained:
Assay in all cases: NCI-60 one-dose screen, 48 h (100 = growth as untreated, 0 = no growth, -100 = all killed)
SR leukemia = settings: 10 µM unless noted
RPMI-8226 leukemia = settings: 10 µM
OVCAR-8 ovarian = settings: 10 µM unless noted
OVCAR-5 ovarian = settings: 10 µM unless noted
OVCAR-4 ovarian = settings: 10 µM unless noted
SK-OV-3 ovarian = settings: 10 µM
IGROV1 ovarian = settings: 10 µM unless noted
OVCAR-3 ovarian = settings: 10 µM unless noted
HS 578T breast = settings: 10 µM unless noted
NCI/ADR-RES ovarian = settings: 10 µM unless noted
T-47D breast = settings: 10 µM
BT-549 breast = settings: 10 µM unless noted
MDA-MB-435 melanoma = settings: 10 µM unless noted
SW-620 colon = settings: 10 µM unless noted
MCF7 breast = settings: 10 µM unless noted
HCT-116 colon = settings: 10 µM unless noted
HCC-2998 colon = settings: 10 µM unless noted
KM12 colon = settings: 10 µM unless noted

| SMILES | growth (SR leukemia) | growth (RPMI-8226 leukemia) | growth (OVCAR-8 ovarian) | growth (OVCAR-5 ovarian) | growth (OVCAR-4 ovarian) | growth (SK-OV-3 ovarian) | growth (IGROV1 ovarian) | growth (OVCAR-3 ovarian) | growth (HS 578T breast) | growth (NCI/ADR-RES ovarian) | growth (T-47D breast) | growth (BT-549 breast) | growth (MDA-MB-435 melanoma) | growth (SW-620 colon) | growth (MCF7 breast) | growth (HCT-116 colon) | growth (HCC-2998 colon) | growth (KM12 colon) |
| --- | --- | --- | --- | --- | --- | --- | --- | --- | --- | --- | --- | --- | --- | --- | --- | --- | --- | --- |
| COc1ccccc1-n1c(SCc2cc(OC)c(OC)c(OC)c2)nc2ccc(Cl)cc2c1=O | 16.1% | 17.4% | 55.3% | 53.3% | 63% | 59.5% | 47.7% | 0.54% (active) | 39.6% | 20.2% | 43.9% | 39.5% | -34.2% (active) | 16.9% | 15.6% | 21.1% | 56.9% | 16.4% |
| CC1SC(c2cccc(Oc3ccccc3)c2)N(CCc2cccs2)C1=O (centres undefined) | -2.19% (active) | -13.5% (active) | 0% (active) | -13.9% (active) | 8.45% (active) | -8.94% (active) | -23.6% (active) | -98.1% (active) | -44.8% (active) | -28% (active) | 0.211% (active) | -69.2% (active) | -43.1% (active) | -3.96% (active) | -0.665% (active) | -85.6% (active) | -32.9% (active) | -25.2% (active) |
| O=C1CC2c3cc(-c4cc5ccccc5o4)ccc3CCN2C(=O)N1c1ccccc1 (centres undefined) | 57.6% | 68.1% | 88.4% | 97.9% | 84.7% | 80% | 84.6% | 99.3% | 107% | 81.4% | 57.4% | 92.2% | 89.3% | 111% | 88.6% | 75.3% | 110% | 101% |
| O=C1C=CC(=O)N1CCCCCCCCCCN1C(=O)C=CC1=O | 29.1% | 52.9% | 78.2% | 103% | 102% | 126% | 69.5% | 38.2% | 67.4% | 73.1% | 77.9% | 101% | 68.6% | 4.62% (active) | 82.7% | 32.9% | 90.7% | 86.2% |
| CC(=O)Nc1ccccc1-c1n[nH]c(=O)[nH]c1=O | 107% | 103% | 106% | 96.4% | 93.6% | 99.1% | 104% | 113% | 77.9% | 102% | 97.5% | 112% | 97.9% | 96.4% | 101% | 104% | 116% | 105% |
| COc1ccc(-c2nc(Nc3ccc(F)cc3)nc(Nc3ccc4c(c3)nc(C)n4Cc3ccccc3)n2)cc1 | -20.4% (active) | -17.7% (active) | 17.9% | 88.1% | 42.6% | 76.8% | 36.4% | 50.5% | 54.5% | 26.6% | 11.5% | 70.7% | 34.1% | 45.7% | 22.6% | 23.4% | 45.5% | 26% |
| CC(=O)c1cc(C)c(OC(=O)c2ccccc2)c(C)c1 | 82.8% | 80.4% | 103% | 106% | 91.6% | 103% | 123% | 106% | 100% | 97.9% | 74.9% | 97.6% | 95.2% | 103% | 105% | 93.7% | 100% | 104% |
| Cc1c(NCC(=O)Nc2nc3ccccc3[nH]2)c(=O)n(-c2ccccc2)n1C | 92.4% | 96.7% | 99.9% | 92.5% | 88.3% | 106% | 102% | 109% | 101% | 101% | 97.8% | 110% | 103% | 103% | 89.4% | 101% | 114% | 112% |
| Cc1nc2nc(C(F)(F)F)[nH]c2nc1C | 111% | 92.1% | 105% | 115% | 97.7% | 98.5% | 117% | 116% | 119% | 107% | 104% | 100% | 112% | 114% | 95.2% | 101% | – | 105% |
| Cc1nc2cc(Nc3nc(NCCN)nc(Nc4ccc(F)cc4)n3)ccc2n1Cc1ccccc1 | -26.5% (active) | -45% (active) | 89.1% | 106% | 77% | 95.5% | 81.4% | 86.7% | 102% | 103% | 69.1% | 90% | – | 73.9% | 68.8% | 60.3% | 70.6% | 70.6% |
| O=C1NC(=O)C2(CCCC2C(=O)O)N1 (centres undefined) | 90.4% | 103% | 100% | 110% | 99.4% | 119% | 131% | 120% | 115% | 100% | 106% | 102% | – | 108% | 96.2% | 98.4% | 100% | 113% |
| N#CC1=C(N)Oc2cc(N)ccc2C1c1ccc(F)cc1 (centres undefined) | 20.5% | 81.6% | 98.6% | 97.2% | 94.1% | 85.2% | 69.4% | 96.8% | 81.4% | 44.9% | 96.6% | 69.2% | -21.9% (active) | 46.8% | 64.1% | 78.4% | – | 49.7% |
| NS(=O)(=O)c1cc(Br)c2c(c1)S(=O)(=O)NCN2 | 88% | 106% | 103% | 112% | 120% | 115% | 115% | 99.3% | 110% | 135% | 102% | 108% | 105% | 109% | 97.4% | 108% | – | 96.9% |
| O=S(=O)(Nc1ncccn1)c1ccc(Nc2ccc3nnc(-c4ccncc4)n3n2)cc1 | 102% | 109% | 103% | 94.3% | 93.8% | 103% | 105% | 104% | 84.3% | 102% | 101% | 106% | – | 93% | 104% | 108% | 111% | 101% |
| NC(=O)c1nc2c([nH]c1=O)CCCC2 | 100% | 96.5% | 106% | 117% | 109% | 94.7% | 115% | 108% | 109% | 105% | 92.7% | 115% | 113% | 101% | 98.7% | 109% | – | 98.8% |
| Cc1ccc2nc(NC(=O)CSC(=S)N3CCN(C)CC3)sc2c1 | 138% | 106% | 75.6% | 105% | 100% | 108% | 86.7% | 120% | 114% | 89% | 105% | 97.4% | 101% | 106% | 93% | 97.2% | – | 111% |
| COc1ccc(C2SC(C)C(=O)N2CCc2cccs2)cc1OC (centres undefined) | 63.8% | 68.8% | 85.1% | 104% | 62.8% | 102% | 79.6% | 95.3% | 95.4% | 86.1% | 52.9% | 76% | – | 102% | 86.3% | 78.4% | 84% | 96.3% |
| Nc1nc(N)c(C=Nc2ccc(Br)cc2)c(Nc2ccc(Br)cc2)n1 | 64.2% | 113% | 87.3% | 79.3% | 107% | 104% | 86.3% | 149% | 80.8% | 77.6% | 76.8% | 69.3% | 84.7% | 99.7% | – | 78.5% | 83.5% | 86.3% |
